Most compounds without a hit are left out; they make up all but 1.6% or so of the library.
KCNQ2 pot – potentiators of rat KCNQ2 potassium channel. CHO-K1 KCNQ2, FluxOR thallium flux fluorescence; hits give high values. B-score at 10 µM. hit rate 0.54% among 310,000;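 active = fluorescence ratio B-score at least 3 SD of library B-scores, with initial fluorescence B-score within 3 of them, cut at about 5.3 in these data; same plate scores as AID 2156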;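 note: B-score of peak minus minimum over baseline fluorescence ratio after K+ and Tl+ stimulus; positive B-score means potentiation of KCNQ2 with more thallium influx and brighter signal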
Target sequence (O88943 whole entry, looked up): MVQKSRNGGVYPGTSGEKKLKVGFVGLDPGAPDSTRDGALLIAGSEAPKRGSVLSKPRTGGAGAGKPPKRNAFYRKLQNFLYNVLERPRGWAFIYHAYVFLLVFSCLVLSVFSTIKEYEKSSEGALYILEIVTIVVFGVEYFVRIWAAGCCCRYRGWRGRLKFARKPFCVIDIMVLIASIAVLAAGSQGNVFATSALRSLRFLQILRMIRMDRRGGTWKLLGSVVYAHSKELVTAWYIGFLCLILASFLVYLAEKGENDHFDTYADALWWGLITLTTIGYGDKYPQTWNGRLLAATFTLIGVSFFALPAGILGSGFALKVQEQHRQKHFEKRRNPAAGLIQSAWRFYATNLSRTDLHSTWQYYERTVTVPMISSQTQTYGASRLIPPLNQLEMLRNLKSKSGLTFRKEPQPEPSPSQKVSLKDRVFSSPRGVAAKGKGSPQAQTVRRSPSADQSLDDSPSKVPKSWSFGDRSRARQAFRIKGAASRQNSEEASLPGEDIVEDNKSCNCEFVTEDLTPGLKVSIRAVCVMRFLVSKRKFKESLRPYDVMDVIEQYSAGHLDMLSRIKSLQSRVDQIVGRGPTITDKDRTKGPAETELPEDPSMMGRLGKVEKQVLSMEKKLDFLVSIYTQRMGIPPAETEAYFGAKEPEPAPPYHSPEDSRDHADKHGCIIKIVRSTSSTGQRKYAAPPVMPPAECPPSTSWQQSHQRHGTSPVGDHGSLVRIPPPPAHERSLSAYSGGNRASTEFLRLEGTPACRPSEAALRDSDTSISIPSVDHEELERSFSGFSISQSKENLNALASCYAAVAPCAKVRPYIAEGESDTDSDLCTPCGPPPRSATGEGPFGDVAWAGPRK
KCNQ2 inh – rat KCNQ2 potassium channel inhibitors, primary screen, cell-based, CHO-K1, FluxOR thallium flux, B-score; Potassium voltage-gated channel subfamily KQT member 2 (Rattus norvegicus), O88943; 20 min; hits give low values; B-score at 10 µM; hit rate 1.1% among 310,000;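 active = fluorescence ratio B-score at most minus 3 library SDs, with starting brightness B-score within 2 library SDs, cut at about -5.5 in these data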
* = called active by the depositor; i = inactive; . = not tested or not shown; ! = not active in a repeat.

SMILES	KCNQ2 pot	KCNQ2 inh
COC(=O)N1C/C=C\C(c2ccc(OC)cc2)N(Cc2ccc(F)cc2)C(=O)C1 (centres undefined)	1.3	i
CCc1noc(C)c1C(=O)N1CCCC1	0.57	i
Cc1c(O)nc(SCC(=O)Nc2ccc3c4c(cccc24)CC3)n(-c2ccccc2)c1=O	12*	i
C/C(=N\OCc1nc2ccccc2c(=O)n1/N=C/c1cc(C)cc([N+](=O)[O-])c1O)c1ccccc1	-8.3	-8.3*
O=C(c1ccc(COc2ccc3c(c2)CCC3)o1)N1CCN(c2ccccc2)CC1	-8	-8*
CCn1c(-c2cc(-c3ccccc3OC)nc3ccccc23)n[nH]c1=S	-7.2	-7.2*
COc1cccc(-c2nnc(NC(C)=O)o2)c1	0.28	i
CCOC(=O)C1=C(CNCc2ccccc2Cl)NC(=O)NC1c1cccc([N+](=O)[O-])c1 (centres undefined)	-6.3	-6.3*
CCCCOC(=O)Cn1c(=O)c2c(nc(Br)n2Cc2ccccc2)n(C)c1=O	-7.5	-7.5*
CNCc1cc(Br)c(OCC(=O)Nc2ccccc2OC)c(OC)c1	0.95	i
O=S(=O)(c1cc(Cl)ccc1Cl)N1CCC2(CC1)OCCO2	0.05	i
CN(CCOc1ccc(Cl)cc1)C(=O)c1cc(-c2ccco2)nc2ccccc12	-13	-13*
Cc1coc2c1C(=O)C(=O)c1c-2ccc2c1CCCC2(C)C	.	i
Cc1ccc(N2C(=O)[C@@H]3[C@H](C2=O)C2c4ccccc4C=CN2[C@@H]3C(=O)c2ccco2)c(C)c1 (some centres undefined)	-6.4	-6.4*
CC1=NN(C(=O)c2c(Br)c(C)nn2C)C(O)(C(F)(F)F)C1 (centres undefined)	11*	i
Cc1nc2c(C#N)cnn2c2c1CCNN2C	1	i
O=c1cc(CN2CCc3ccccc32)c2ccc(O)cc2o1	.	i
Brc1ccc(-c2noc(COc3ccc4c(c3)CCC4)n2)o1	.	i
O=C(COc1ccc(S(=O)(=O)N2CCOCC2)cc1)Nc1ccc(Cl)c(C(F)(F)F)c1	0.45	i
Cc1sc2nc(SCCN(C)C)n(-c3ccccc3)c(=O)c2c1-c1ccc(F)cc1	.	i
Cc1c(O)cccc1C(=O)N[C@@H](CSc1ccccc1)[C@H](O)CN1C[C@H]2CCCC[C@H]2C[C@H]1C(=O)NC(C)(C)C	-5.7	-5.7*!
COc1ccc(NC(=O)c2cn(-c3ccccc3)nc2-c2ccncc2)cc1	.	i
CCNC(=S)Nc1cc(C)ccn1	2.6	i
O=[N+]([O-])c1c(Nc2ccccc2O)ccc2nonc12	1.3	i
COc1ccc(NC(=O)C(Sc2nnc(-c3ccncc3)n2-c2ccccc2C)c2ccccc2)cc1Cl (centres undefined)	-5.5	-5.5*
SMILES	KCNQ2 pot	KCNQ2 inh
CCOC(=O)c1oc2ccccc2c1NC(=O)CCl	.	i
Cc1ccc(S(=O)(=O)Nc2ccccc2C(=O)NCC2CCCO2)cc1 (centres undefined)	.	i
Cc1ccccc1CN1CCN(Cc2ccccc2C(F)(F)F)CC1	.	i
CCOc1ccccc1NC(=O)c1cc(-c2cc(OC)c(OC)c(OC)c2)nc2ccccc12	-6.1	-6.1*
CC(C)(C)C(=O)Nc1nnc(CC(=O)NCc2ccccc2)s1	2.9	i
Cc1ccc(NC(=O)CS(=O)CC(=O)N(CC(=O)NC2CCCC2)c2cccc(C)c2C)cc1 (centres undefined)	.	i
Cc1cccc(Nc2nnc(SCC(=O)NC3CCCc4ccccc43)s2)c1C (centres undefined)	-5.9	-5.9*
CC(=O)Nc1nnc(-c2c(-c3ccccc3Cl)noc2C)o1	.	i
COC(=O)c1c(NC(C)=O)sc2c1CCCC2	.	i
Cc1ccc2nc(CCc3nc4ccc(C)cc4[nH]3)[nH]c2c1	.	i
COc1cccc(-n2c(SCC(N)=O)nc3ccccc3c2=O)c1	0.67	i
CCC(=O)NC(=S)Nc1ccc(NC(=O)COc2ccc(Cl)c(C)c2)cc1	0.07	i
CC(C)(C)OC(=O)N[C@@H](Cc1ccccc1)c1nnc(S(=O)(=O)Cc2cccc(F)c2)o1	.	i
S=C(NCc1ccccc1)NC1CCCCC1	1.3	i
COc1ccc(S(=O)(=O)N2CCCCCC2)cc1C(=O)N(C)Cc1ccccc1F	-5.8	-5.8*
CN1C(=O)CSC1=NC12CC3CC(CC(C3)C1)C2	.	i
Cc1c(CC(=O)NCC(=O)NCC(=O)O)c(=O)oc2cc3c(cc12)CCC(C)(C)O3	.	i
Cc1[nH]c2ccccc2c1C(=O)C(=O)N1CCCc2ccccc21	.	i
Nn1c(=S)[nH]c2sc3c(c2c1=O)CCCC3	0.24	i
CC1C/C(=N/Nc2ccc([N+](=O)[O-])cc2[N+](=O)[O-])CC(C)(C)C1 (centres undefined)	.	i
CCCCn1c(N)c(C(=S)NC(=O)CC(C)(C)C)c(=O)n(C)c1=O	6.9*	i
COc1cccc(N2CCN(S(=O)(=O)c3ccc(-c4cnc(C5CC5)o4)cc3)CC2)c1	0.13	i
Cc1ccc(NC(=S)/C(=C(\[O-])c2ccc(Cl)s2)[n+]2cccc(CO)c2)cc1C	-7.8	-7.8*
Cc1ccc(-c2cc(C(=O)N3CCCC3)c3ccccc3n2)s1	-5.9	-5.9*
O=C(Nc1ccccc1NC(=O)c1csnn1)c1csnn1	.	i
SMILES	KCNQ2 pot	KCNQ2 inh
CCOC(=O)c1cc(C(C)(C)C)oc1CNC(=O)c1c(C)oc2c1CCCC2	-6.1	-6.1*
CC(C)(C)C(=O)c1no[n+]([O-])c1/C(=N/O)C(C)(C)C	-7	-7*
O=C(CSc1cccc(C(F)(F)F)c1)NCc1ccccc1	16*	i
Cc1cc([N+](=O)[O-])nn1CC(=O)NCc1ccco1	0.39	i
Cc1cc(-n2c(C)cc(C(=O)CSc3nnnn3-c3ccc(Cl)cc3)c2C)no1	.	i
CCc1ccc(C(C(=O)NCc2ccc(OC)cc2)N(CCOC)C(=O)Cc2cccs2)cc1 (centres undefined)	.	i
CC(NCc1cccc(S(=O)(=O)N(C)C)c1)c1ccc(F)cc1 (centres undefined)	.	i
CC1=CC(C)(C)N(C(=O)CN2C(=O)c3ccccc3C2=O)c2ccc(C)cc21	0.04	i
CCC(=O)N1N=C(c2ccc(Cl)cc2)CC1c1ccco1 (centres undefined)	.	i
S=C(NCC1CCCO1)NC12CC3CC(CC(C3)C1)C2 (centres undefined)	.	i
COc1ccc(-c2cc(=O)c3cc(OC)ccc3o2)cc1	0.36	i
O=S(=O)(c1cccc(C(F)(F)F)c1)N1CCC(c2cc(-c3cccc4ccccc34)n[nH]2)CC1	-6.1	-6.1*
COc1ccc(C)cc1NC(=O)C(Sc1nnc(Nc2ccccc2F)s1)c1ccccc1 (centres undefined)	-6.3	-6.3*
Cc1ccsc1/C=C1\CCC(C2CCCC2)C1=O (centres undefined)	.	i
CCc1c(C)nc(SCC(=O)N2CCCCC2)[nH]c1=O	0.05	i
O=C(/C=C/c1ccc(F)cc1)N1CCN(c2ccccn2)CC1	0.01	i
CC(=O)c1cccc(NC(=O)c2csc(-n3nc(C)cc3C(F)(F)F)n2)c1	1.6	i
CC(=O)Nc1ccc(N/C=C/C(=O)C(C)(C)C)cc1	.	i
COC(=O)c1cn(NC(=O)Cc2ccccc2OC)c(=O)c2ccccc12	.	i
O=C1NN(c2ccccc2)C(=O)/C1=C/c1coc2ccccc2c1=O	.	i

Screening results (PubChem BioAssay)
